Compounds with a hit are over-represented: about 3.2% of the library has one in this group of screens.
mTORC1 inh – inhibitors of mTORC1 signaling in Tsc2-/- p53-/- MEF cells. Tsc2-/- p53-/- MEF, phospho-rpS6 immunofluorescence/PI, 24 h. Potency, µM (titrated, usually from 38.3 µM), for the others: top-dose activity change, negative = inhibition, usual class: inhibitors. 44,000 compounds, 0.78% hits;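 also: potency is read from the fitted curve at half-maximal effect; plate controls were DMSO for no effect and rapamycin for full effect; nearly all actives have a fitted effect of over 50% in size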
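Compounds act on Tsc2-/-, p53-/- fibroblasts carrying an empty vector for 24 h before fixation and dual staining for phospho-S6 and DNA (propidium iodide). Values are percentages of cells above a rapamycin-defined pS6/PI threshold.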
p53null 39C tox – kills p53 null cells at the nonpermissive temperature; 55,000 compounds, 0.97% hits; H1299 p53-null (neo) cells, 39C, ATPlite viability, 24 h; AID 904; Potency, µM (titrated, usually from 46.1 µM), without a hit: at the highest dose activity, negative = cell killing, actives largely listed as cytotoxic;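 also: potency is read from the fitted curve at half-maximal effect; 0% = DMSO only and -100% = full killing by 100 µM tamoxifen; nearly all actives have a fitted effect of over 50% in size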
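Cells seeded at 600/well, 37C overnight. Compound added (up to 46 uM), plates shifted to 39C for 24 hr. ATPlite added, luminescence read after 20 min at room temperature.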
S16 F2sN tox – toxic to S16 Pmp22-F2sN Schwann cells; S16 Pmp22-F2sN Schwann cells viability, CellTiter-Glo, 24 h; Potency, µM (highest dose often 57.5 µM), inactives show top-dose activity change, negative = cytotoxicity, most hits filed as cytotoxic; 43,000 compounds, 0.48% hits; also: potency is read from the fitted curve at half-maximal effect; % is scaled to controls: 0 for no effect and ±100 for the full control effect; nearly all actives have a fitted effect of over 65% in size
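Luminescence from CellTiter-Glo, read by CCD camera after a 15 min room-temperature incubation, served as the viability signal. Reporter Schwann cells (S16 Pmp22-F2sN) had been treated with pin-transferred compounds for 24 h at 37C.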
p53null 32C kill – p53 null cell cytotoxicity, permissive temperature; H1299-neo p53 null cells, ATP luminescence, 24 h, 32C; Potency, µM (series often up to 46.1 µM), for inactives: top-dose activity change, negative = cytotoxicity, actives largely listed as cytotoxic; 55,000 compounds, 0.62% hits;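 also: potency is read from the fitted curve at half-maximal effect; 0% = DMSO only and -100% = full killing by 100 µM tamoxifen; nearly all actives have a fitted effect of over 55% in size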
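AC50 values derive from Hill modelling of qHTS concentration-response data (up to 46 uM) in H1299-neo cells. Cells were treated 24 h at 32C following overnight attachment at 37C; viability was read as cellular ATP.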
PMP22 txn – modulates PMP22 transcription in S16 Schwann cells. S16 Pmp22-F2sN Schwann cells (luciferase reporters placed in the Pmp22 gene), FLuc/NLuc coincidence luminescence, 24 h. Potency, µM (titrated, usually from 57.5 µM), inactives show at the highest dose activity change, negative = inhibition, hits mostly inhibitors. 43,000 compounds, 2% hits. AID 1508649; active = clear falling dose curves in both reporters; inconclusive = both reporters move, but less clearly or upward; inactive = either reporter flat; the % is the NLuc reporter signal; also: potency is read from the fitted curve at half-maximal effect; % is scaled to controls: 0 for no effect and ±100 for the full control effect
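Transcriptional readout in edited S16(c9) cells: two luciferases reported from the Pmp22 locus, measured in turn after 24 h compound incubation.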
NLuc saturating – inhibits NanoLuc at saturating substrate, PMP22 counter-screen; shares compounds with PMP22 txn; Secreted NLuc enzyme (filtered S16 cell medium), Nano-Glo luminescence; Potency, µM (titrated, usually from 57.5 µM), inactives show top-dose activity change, negative = inhibition, usual class: inhibitors; 690 compounds, 4% hits; AID 1508638; also: potency is read from the fitted curve at half-maximal effect; % is scaled to controls: 0 for no effect and ±100 for the full control effect
NLuc Km ctr – inhibits NanoLuc under Km conditions, PMP22 counter-screen; shares compounds with PMP22 txn; Potency, µM (doses to about 57.5 µM), for the others: at the top dose activity change, negative = inhibition, hits mostly inhibitors; 690 compounds, 5% hits; secreted NLuc enzyme, coelenterazine luminescence, Km conditions; also: potency is read from the fitted curve at half-maximal effect; % is scaled to controls: 0 for no effect and ±100 for the full control effect
FLuc counter – counter-screen for PMP22 expression modulators: firefly luciferase inhibition; shares compounds with PMP22 txn; purified P. pyralis FLuc, luminescence, 10 min; Potency, µM (series often up to 57.5 µM), for inactives: at the top dose activity, negative = inhibition, actives largely listed as inhibitors; 690 tested, under 10 active; AID 1508640; also: % of control where 0% means no effect
Target sequence (P08659 whole entry, looked up): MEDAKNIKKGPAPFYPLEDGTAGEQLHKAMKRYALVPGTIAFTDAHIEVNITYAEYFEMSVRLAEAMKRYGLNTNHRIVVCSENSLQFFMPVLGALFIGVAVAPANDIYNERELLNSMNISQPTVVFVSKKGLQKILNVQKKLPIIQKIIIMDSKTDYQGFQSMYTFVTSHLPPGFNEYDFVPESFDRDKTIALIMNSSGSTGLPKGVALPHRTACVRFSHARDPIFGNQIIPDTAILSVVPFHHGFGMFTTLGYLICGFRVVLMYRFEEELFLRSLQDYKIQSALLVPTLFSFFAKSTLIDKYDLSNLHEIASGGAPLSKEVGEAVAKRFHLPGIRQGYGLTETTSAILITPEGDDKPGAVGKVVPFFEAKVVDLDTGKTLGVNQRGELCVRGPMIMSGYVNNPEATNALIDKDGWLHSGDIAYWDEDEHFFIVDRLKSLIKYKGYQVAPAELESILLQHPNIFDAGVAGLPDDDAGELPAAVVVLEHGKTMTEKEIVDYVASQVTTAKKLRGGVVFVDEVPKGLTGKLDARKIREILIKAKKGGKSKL
S16 viab conf – S16 Schwann cell cytotoxicity, confirmatory | Potency, µM (titrated, usually from 57.5 µM), for inactives: at the highest dose activity change, negative = viability loss, actives largely listed as cytotoxic | S16 Schwann cells viability, CellTiter-Glo ATP luminescence, 24 h | 690 compounds, 7% hits | shares compounds with PMP22 txn; also: potency is read from the fitted curve at half-maximal effect; % is scaled to controls: 0 for no effect and ±100 for the full control effect
PMP22 txn cnf – confirmation of modulators of PMP22 gene transcription in S16 cells | S16 Schwann cells Pmp22-F2sN, dual luciferase, 24 h | shares compounds with PMP22 txn | Potency, µM (doses to about 57.5 µM), without a hit: at the top dose activity change, negative = inhibition, usual class: inhibitors | 690 compounds, 22% hits | AID 1508646; active = clear falling dose curves in both reporters; inconclusive = both reporters move, but less clearly or upward; inactive = either reporter flat; the % is the FLuc reporter signal; also: potency is read from the fitted curve at half-maximal effect
PMP22 prot conf – rat PMP22 protein level modulation, confirmatory; shares compounds with PMP22 txn; S16 Schwann cells Pmp22-HiBiT, luminescence, 48 h; 95 tested, under 10 active; Potency, µM (doses to about 27.9 µM), for the others: at the top dose activity change, negative = inhibition, usual class: inhibitors; AID 1508647
Target sequence (P25094 whole entry, looked up): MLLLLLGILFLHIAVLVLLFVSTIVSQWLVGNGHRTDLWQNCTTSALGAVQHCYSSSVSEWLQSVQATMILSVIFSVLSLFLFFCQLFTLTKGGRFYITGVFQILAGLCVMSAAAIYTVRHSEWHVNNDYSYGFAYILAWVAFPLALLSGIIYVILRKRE
Active calls of the source: *; [ ] = another dose, or the depositor's remark. Unless noted, calls follow the shape of the dose curve; as a rule, active = well fitted curve in the direction sought with a large enough effect; inconclusive = small, poorly fitted or top-dose-only effect, or another doubt; inactive = no such curve, though single readings can be large; an effect the other way counts as inactive or inconclusive.

Results for COc1ccc(NC(=O)Cn2c(=O)n(CCC(=O)NCc3ccccc3OC)c(=O)c3ccccc32)cc1Cl ?
mTORC1 inh: -5%; p53null 39C tox: 20%; S16 F2sN tox: 8%; p53null 32C kill: 5%; PMP22 txn: 15µM*; NLuc saturating: -5%; NLuc Km ctr: 3%; FLuc counter: 6%; S16 viab conf: -19%; PMP22 txn cnf: 13µM*; PMP22 prot conf: inconclusive

What do the screens show for `Cc1nnc(N2CCC(C(=O)N3CCCCC3)CC2)c2nn(-c3ccc(Cl)cc3)c(C)c12`?
mTORC1 inh: -2%; p53null 39C tox: -5%; S16 F2sN tox: inconclusive; p53null 32C kill: 27%; PMP22 txn: 19µM*; NLuc saturating: -6%; NLuc Km ctr: 5%; FLuc counter: -2%; S16 viab conf: -9%; PMP22 txn cnf: inconclusive

Results for Nc1cc(-c2nc3ncccc3o2)ccc1Cl ?
p53null 39C tox: 8%; p53null 32C kill: -28%

Results for CCOc1ccccc1NC(=O)C(=O)NCCc1sc(-c2cccc(F)c2)nc1C ?
mTORC1 inh: 2%; p53null 39C tox: -5%; S16 F2sN tox: 22%; p53null 32C kill: -2%; PMP22 txn: inconclusive; NLuc saturating: -15%; NLuc Km ctr: -1%; FLuc counter: -1%; S16 viab conf: 7%; PMP22 txn cnf: inconclusive

What do the screens show for `CCOC(=O)c1c(NC(=O)c2nc(S(C)(=O)=O)ncc2Cl)sc(C(C)=O)c1C`?
mTORC1 inh: 3.7µM*; p53null 39C tox: 23%; S16 F2sN tox: inconclusive; p53null 32C kill: -9%; PMP22 txn: 4.3µM*; NLuc saturating: inconclusive; NLuc Km ctr: inconclusive; FLuc counter: -10%; S16 viab conf: 14µM*; PMP22 txn cnf: 3.4µM*; PMP22 prot conf: inconclusive

How did COc1ccc(-c2c(C)nn3c(C(F)(F)F)cc(-c4ccccc4)nc23)cc1OC do in these assays?
mTORC1 inh: 4%; p53null 39C tox: 5%; S16 F2sN tox: 11%; p53null 32C kill: -3%; PMP22 txn: -21%

How did Cc1cccc(N2CCN(C(=O)CSCc3ccc(F)cc3)CC2)c1C do in these assays?
mTORC1 inh: 2%; p53null 39C tox: 25%; S16 F2sN tox: -16%; p53null 32C kill: -8%; PMP22 txn: -19%

How did CCc1nn2c(=O)cc(COC(=O)c3ccc(NC(=O)c4cccs4)cc3)nc2s1 do in these assays?
mTORC1 inh: 0%; p53null 39C tox: 18%; S16 F2sN tox: 4%; p53null 32C kill: -1%; PMP22 txn: -49%

What do the screens show for `CCOc1ccc(CCNC(=O)Cn2c(-c3cccs3)cc3ccccc32)cc1OCC`?
mTORC1 inh: -1%; p53null 39C tox: -1%; S16 F2sN tox: -8%; p53null 32C kill: -8%; PMP22 txn: inconclusive

Results for CCOc1ccc(C(=O)Nc2ccc3nc(SCc4ccccc4)sc3c2)cc1 ?
mTORC1 inh: -13%; p53null 39C tox: -24%; S16 F2sN tox: 9%; p53null 32C kill: -14%; PMP22 txn: 8.9µM*; NLuc saturating: -7%; NLuc Km ctr: 2%; FLuc counter: 3%; S16 viab conf: inconclusive; PMP22 txn cnf: 18µM*

How did COc1ccc(-c2noc(CSc3nnc(-c4ccncc4)n3-c3cccc(C)c3)n2)cc1OC do in these assays?
mTORC1 inh: 1%; p53null 39C tox: inconclusive; S16 F2sN tox: -3%; p53null 32C kill: -8%; PMP22 txn: 10µM*; NLuc saturating: inconclusive; NLuc Km ctr: inconclusive; FLuc counter: -12%; S16 viab conf: -16%; PMP22 txn cnf: -57%

Results for CCCCOc1ccc(C(C)NC(=O)c2cccc(Nc3nc4ccccc4n4nnnc34)c2)cc1 (stereo not given) ?
mTORC1 inh: 2%; p53null 39C tox: -5%; S16 F2sN tox: inconclusive; p53null 32C kill: -3%; PMP22 txn: 5.3µM*; NLuc saturating: -8%; NLuc Km ctr: 5%; FLuc counter: -8%; S16 viab conf: 27µM*; PMP22 txn cnf: 10µM*

How did COc1ccc(CCNC(=O)Cn2c(-c3cccs3)cc3cc(F)ccc32)cc1OC do in these assays?
mTORC1 inh: -10%; p53null 39C tox: 6%; S16 F2sN tox: 9%; p53null 32C kill: inconclusive; PMP22 txn: inconclusive; PMP22 prot conf: inconclusive

What do the screens show for `COc1ccccc1CNC(=O)CSc1nnc(C)c2c(C)n(-c3ccccc3)nc12`?
mTORC1 inh: 0%; p53null 39C tox: 7%; S16 F2sN tox: inconclusive; p53null 32C kill: 9%; PMP22 txn: 15µM*; NLuc saturating: inconclusive; NLuc Km ctr: 4%; FLuc counter: -3%; S16 viab conf: -1%; PMP22 txn cnf: inconclusive; PMP22 prot conf: inconclusive

What do the screens show for `Cc1cccc(-c2noc(-c3ccc(NCc4cccnc4)c([N+](=O)[O-])c3)n2)c1`?
mTORC1 inh: 3%; p53null 39C tox: -24%; S16 F2sN tox: -5%; p53null 32C kill: inconclusive; PMP22 txn: -88%
